LGR2 inh – blocks bursicon-induced cAMP signaling via Drosophila LGR2 | HEK293 LGR2, CRE-luciferase, bursicon-stimulated, 4 h | inhibition, % at 9.99 µM | hit rate 0.35% among 380,000 | AID 720647;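 active = drop in luminescence signal, shown as inhibition above about 50% in the replicate tests, limit read from the data, passing the limit was not always enough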;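 also: agonist challenge used bursicon conditioned medium at about half maximal strength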
iPSC survival up – hiPSC single-cell survival enhancement; ATPlite luminescence; 100% = ROCK inhibitor wells, 0% = DMSO; survival enhancement, % at 20 µM; hit rate 0.044% among 360,000; in the data active = survival enhancement above about 18%;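 also: cells exposed to compounds for 16 hours before the ATP read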
HIF-2a block – HIF-2a inhibition; 786-0 RCC cells HIF-2a reporter, luciferase luminescence, overnight; inhibition, % at 18.8 µM; hit rate 0.72% among 360,000;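 active = inhibition of the luminescence signal of 40% or more relative to plate controls, in a single-dose primary screen at 18.75 µM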
KKLEB tox – counter-screen for CF NF-kB inhibitors: cytotoxicity. KKLEB CF airway cells viability, ATPlite luminescence, overnight; active compounds read low; cells stimulated with P. aeruginosa culture filtrate. activity change (cytotoxicity), % at 5 µM. hit rate 0.36% among 360,000;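 active = corrected activity change at or below -50% at 5 µM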
CF NFkB inh – blocks PAF-induced NF-kB reporter in cystic fibrosis cells | KKLEB NF-kB-GFP reporter, GFP fluorescence overnight | inhibition, % at 5 µM | hit rate 0.86% among 360,000 | AID 588850;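 active = at least 50% inhibition at 5 µM, scaled per plate between neutral and stimulator controls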;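 also: PAF is a Pseudomonas aeruginosa culture filtrate used as stimulus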
TWEAK-Fn14 inh – inhibitors of TWEAK-Fn14 interaction signaling; inhibition, % at 10 µM; hit rate 2% among 360,000; TWEAK-stimulated Fn14 reporter cells, luciferase luminescence, 8 h; in the data active = inhibition above about 50%
Large screens that a line does not name were inactive; ! = a repeat was not active. In the library only some 2.3% were active in any assay of this set; here they are far more common.

CCCCOC(=O)C1C2C=C[C@]3(CN(C(C)c4ccc(OC)cc4)C(=O)[C@H]13)O2 (some centres not stated)	TWEAK-Fn14 inh 89 (no result: LGR2 inh)
CC(=O)OC1COC(N2CCc3ccccc32)C(OC(C)=O)C1OC(C)=O (configuration not stated)	TWEAK-Fn14 inh 61
O=C(Nc1ccc(NC(=O)c2ccco2)nc1)c1ccccn1	TWEAK-Fn14 inh 51.9 (no result: LGR2 inh)
N/C(=N\OC(=O)COc1ccc(Br)cc1Cl)c1ccncc1	none
O=C(Nn1cnnc1)c1ccncc1	none (no result: LGR2 inh)
CO[C@H]1CN(C)C(=O)c2ccc(NC(=O)c3ccccc3F)cc2OC[C@@H](C)N(CC2CC2)C[C@@H]1C	none (no result: iPSC survival up, HIF-2a block, KKLEB tox, CF NFkB inh, TWEAK-Fn14 inh)
COc1ccc(-c2cc(C(=O)N3CCCCCC3)no2)cc1	none
Oc1ccc(O)c(-c2cnns2)c1	TWEAK-Fn14 inh 57
CC[C@]12c3[nH]c4cc(CCC(=O)N(C)C)ccc4c3CCN1C(=O)[C@@H](CC(=O)NCC13CC4CC(CC(C4)C1)C3)C[C@@H]2C(=O)N1CCN(C(=O)c2ccco2)CC1	TWEAK-Fn14 inh 96
N#CC(=C1C=CC(=NO)C(Cl)=C1)c1ccc(Cl)cc1	CF NFkB inh 53, TWEAK-Fn14 inh 64
Oc1ccccc1-c1cc(C(F)(F)C(F)F)nc(-c2ccccc2)n1	none
COc1cccc(/C=C2\CCc3ccccc3C2=O)c1	TWEAK-Fn14 inh 61
COc1ccccc1N=c1oc2cc(O)ccc2cc1C(N)=O	none (no result: LGR2 inh)
COc1ccccc1/C=C/C(C)=O	none
CNC(=O)C[C@H]1CC[C@@H]2[C@@H](COc3ccc(NC(=O)c4ccc(F)cc4)cc3C(=O)N2C)O1	none (no result: iPSC survival up, HIF-2a block, KKLEB tox, CF NFkB inh, TWEAK-Fn14 inh)
Nc1ccc(C(=O)N/N=C\c2ccc(OC(=O)c3ccccc3Cl)cc2)cc1	none
O=C(NC1CCCCC1)N(Cc1nc2ccccc2c(=O)[nH]1)C1CCCCC1	iPSC survival up 28 (no result: LGR2 inh)
CCC/C=N/Nc1nc2ccccc2s1	none (no result: LGR2 inh)
CC=Cc1ccc2n(c1=O)C[C@@H]1[C@@H](CO)[C@H](C(=O)N(C)C)[C@H]2N1CC1CCCC1 (mixture of isomers)	none (no result: iPSC survival up, HIF-2a block, KKLEB tox, CF NFkB inh, TWEAK-Fn14 inh)
Cc1ccc(S(=O)(=O)c2ccc(C)cc2)cc1	none
Cc1sc2ncnc(N3CCC(C(=O)NNC(=O)COc4ccc(Cl)cc4)CC3)c2c1C	TWEAK-Fn14 inh 87
COc1ccccc1NC(=O)c1cc2cc(Br)ccc2cc1O	TWEAK-Fn14 inh 67.4
CNc1c2cccc(C)c2nc2c(C(=O)NCCN(C)C)cccc12	HIF-2a block 61.7, CF NFkB inh 95.1
COc1cc(O)c2c(c1)OC(C)(C)CC2=O	none (no result: LGR2 inh)
COc1ccccc1-c1nnc(NC(=O)c2ccc3c(c2)OCO3)s1	KKLEB tox -56.3, CF NFkB inh 59.2
CCc1ccc(C(=O)NNC(=O)C2CC(=O)N(c3ccc4c(c3)OCCO4)C2)cc1 (configuration not stated)	none
CSc1ccc(S(=O)(=O)N2CCC(C(=O)NCCCn3ccnc3)CC2)cc1	TWEAK-Fn14 inh 83
O=C(/C=C/c1ccco1)Nc1ccc(Oc2ccc(Cl)cc2)cc1	TWEAK-Fn14 inh 51 (no result: LGR2 inh)
O=C(C1=C(Nc2ccccc2)c2ccccc2S(=O)(=O)N1)c1ccccc1	TWEAK-Fn14 inh 74 (no result: LGR2 inh)
COc1ccc(N=Cc2sc3ccccc3c2Cl)cc1	TWEAK-Fn14 inh 71.3 (no result: LGR2 inh)
O=Nc1c(O)n(Cc2ccc(Cl)cc2)c2ccccc12	none (no result: LGR2 inh)
CN(C)C(=O)c1cccc(-c2ccc3nncn3c2)c1	none
CN(C)C(=O)C[C@@H]1CC[C@H]2[C@@H](COC[C@H](O)CN2C(=O)C2CC2)O1	none (no result: iPSC survival up, HIF-2a block, KKLEB tox, CF NFkB inh, TWEAK-Fn14 inh)
C[C@H]1CN([C@@H](C)CO)C(=O)Cc2cc(NS(C)(=O)=O)ccc2O[C@H]1CN(C)C(=O)Nc1ccc(C(F)(F)F)cc1	none (no result: iPSC survival up, HIF-2a block, KKLEB tox, CF NFkB inh, TWEAK-Fn14 inh)
Cc1ccnc(NC(=O)c2cccc(S(=O)(=O)N3CCN(c4ccccc4)CC3)c2)c1	LGR2 inh inconclusive, TWEAK-Fn14 inh 72
COc1cc(C(=O)N(CCc2ccccc2)C2=CC3CCC(C2)N3C)cc(OC)c1OC (configuration not stated)	none (no result: LGR2 inh)
O=C(Nc1ccc2c(c1)[C@@H]1C[C@H](CC(=O)N3CCCCC3)O[C@@H](CO)[C@@H]1O2)NC1CCCCC1	none (no result: iPSC survival up, HIF-2a block, KKLEB tox, CF NFkB inh, TWEAK-Fn14 inh)

Compound activity as filed in PubChem.
